Compound activity (PubChem BioAssay)
FLuc counter – inhibits or activates purified firefly luciferase, miR-21 counter-screen | purified FLuc, Km substrates, luminescence inhibition | Potency, µM (doses to about 57.5 µM), for inactives: top-dose activity change, negative = inhibition, hits mostly inhibitors | 360,000 compounds, 6.9% hits | P08659;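 also: plate controls were vehicle for no effect and reference inhibitor for full effect; nearly all actives have a fitted effect of over 55% in size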
Target sequence (P08659 whole entry, looked up): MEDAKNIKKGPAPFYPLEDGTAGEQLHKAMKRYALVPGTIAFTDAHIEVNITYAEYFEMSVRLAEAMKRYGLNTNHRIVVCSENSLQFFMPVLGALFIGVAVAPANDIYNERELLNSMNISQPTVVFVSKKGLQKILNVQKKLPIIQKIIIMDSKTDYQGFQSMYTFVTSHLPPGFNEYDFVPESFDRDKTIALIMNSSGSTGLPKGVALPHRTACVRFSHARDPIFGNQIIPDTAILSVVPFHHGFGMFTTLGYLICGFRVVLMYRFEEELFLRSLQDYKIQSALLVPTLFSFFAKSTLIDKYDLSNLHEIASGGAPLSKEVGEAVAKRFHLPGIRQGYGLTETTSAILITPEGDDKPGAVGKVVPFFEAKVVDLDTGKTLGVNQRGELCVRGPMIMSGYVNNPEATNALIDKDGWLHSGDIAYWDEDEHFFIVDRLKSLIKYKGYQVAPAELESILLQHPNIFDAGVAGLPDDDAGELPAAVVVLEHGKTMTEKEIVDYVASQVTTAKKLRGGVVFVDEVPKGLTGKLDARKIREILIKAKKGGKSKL
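Purified P. pyralis luciferase, 10 nM final, with Km-level 10 uM D-luciferin and 10 uM ATP in 50 mM Tris acetate pH 7.5, 10 mM Mg acetate, 0.01% Tween-20, 0.05% BSA; 6-point qHTS titration about 60 µM downward; luminescence read.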
ELG1 genotox – inducers of genotoxicity in HEK293T ELG1-luciferase cells; HEK293T ELG1-luciferase reporter, luminescence, 16 h; Potency, µM (titrated, usually from 46 µM), for the others: top-dose activity change, positive = activation, hits mostly activators; 330,000 compounds, 1.3% hits; AID 504466; also: % of control where 0% means no effect; nearly all actives have a fitted effect of over 60% in size
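After overnight (16 hr) compound treatment at 37 °C, ELG1-luciferase HEK293T cells were lysed with ONE-Glo; luminescence quantified 30 min later at room temperature.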
SMN2 splice up – increases expression of the SMN2 splice variant | Potency, µM (titrated, usually from 46.1 µM), inactives show at the top dose activity change, positive = activation, hits mostly activators | 210,000 compounds, 2.8% hits | HEK293 SMN2-luciferase splicing reporter, luminescence, 30-36 h | AID 1458; also: % of control where 0% means no effect; nearly all actives have a fitted effect of over 55% in size
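HEK293 cells carry an SMN2 minigene-luciferase reporter in which exon 7 inclusion puts luciferase in frame. Cells were seeded at 2000 cells/well, attached for 10-12 hours, then exposed to compounds for 30-36 hours at 37C before ONE-Glo luminescence.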
ELG1 repair inh – ELG1-dependent DNA repair inhibition; 330,000 compounds, 2.3% hits; HEK293T ELG1-luciferase reporter, luminescence, 16 h; DNA damage induced by 5-fluorouridine; AID 504467; Potency, µM (highest dose often 46.1 µM), for inactives: at the highest dose activity change, negative = inhibition, usual class: inhibitors; also: % is scaled to controls: 0 for no effect and ±100 for the full control effect; nearly all actives have a fitted effect of over 55% in size
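Luminescence from the luciferase reporter, measured 30 min after ONE-Glo reagent at room temperature, was the read-out. Beforehand, 2,000 cells per well were exposed for 16 hr at 37 °C to 5-fluorouridine together with compound or vehicle.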
NPC1 promoter act – activators of NPC1 promoter. Potency, µM (series often up to 9.22 µM), inactives show top-dose activation, usual class: activators. AID 485313. Huh7 NPC1 promoter luciferase reporter, 24 h. 320,000 compounds, 2.4% hits; also: % of control where 0% means no effect; nearly all actives have a fitted effect of over 60% in size
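Huh7 cells stably carrying NPC1 promoter–luciferase, plated in Opti-MEM with 10% FBS for 2 h, were exposed to compound in DMSO for 24 h at 37 °C; luciferase reagent was added for 10 min and luminescence read.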
Rab9 promoter act – activators of Rab9 promoter | Potency, µM (top dose mostly 9.22 µM), without a hit: top-dose activation, negative = inhibition, usual class: activators | 320,000 compounds, 2.8% hits | Huh7 Rab9 promoter-luciferase reporter, luminescence, 24 h | AID 485297; also: % of control where 0% means no effect; nearly all actives have a fitted effect of over 60% in size
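Promoter activation is measured as luciferase luminescence in Huh7 cells stably transfected with a Rab9 promoter–luciferase construct, following 24 h compound exposure at 37 °C and 10 min reagent incubation at ambient temperature.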
The depositor's hits bear a star; ? = inconclusive; . = no result shown. A selection: hits, their analogues and other compounds. The true share with any hit is near 9.2%. Calls follow the shape of the dose curve; as a rule, active = well fitted curve in the direction sought with a large enough effect; inconclusive = small, poorly fitted or top-dose-only effect, or another doubt; inactive = no such curve, though single readings can be large; an effect the other way counts as inactive or inconclusive. Potency is read from the fitted curve at half-maximal effect.

SMILES	FLuc counter	ELG1 genotox	SMN2 splice up	ELG1 repair inh	NPC1 promoter act	Rab9 promoter act
COc1ccc(-c2nnc(-c3ccc(N)cc3)o2)cc1	3.4µM*	7.3µM*	13µM*	?	?	?
COC(=O)c1cc(C)nc2c1C(=O)C(=O)C=C2N1CCOCC1	-13%	-20%	.	5.2µM*	-41%	-49%
Cn1c(=O)c(NCCc2ccccc2)c2c3c(cccc31)C(=O)c1ccccc1-2	9%	-17%	-14%	21µM*	0%	-3%
O=C(NCc1ccc2c(c1)OCO2)c1cc(-c2ccncc2)nc2ccccc12	?	-6%	.	?	0%	1%
O=C(N/N=C/c1cc([N+](=O)[O-])ccc1O)c1cccc(N2CCCC2=O)c1	-13%	8%	.	12µM*	-10%	6%
CC1CCc2nc(NC(=O)CN3CCN(Cc4ccc5c(c4)OCO5)CC3)sc2C1 (centres undefined)	5%	-9%	-95%	12µM*	-2%	-22%
CC(C)(C)c1ccc(C(=O)c2c[nH]c(C(=O)NCCCn3ccnc3)c2)cc1	19µM*	1%	-50%	?	24%	5%
CCCCC[C@H](O)/C=C/C=C\C/C=C\CCCCC(=O)O	.	.	-10%	.	.	.
CN(C)S(=O)(=O)c1ccc(C(=O)Nc2nc(-c3cccs3)cs2)cc1	0%	-19%	-78%	12µM*	-2%	-8%
CC(C)C(=O)Nc1cccc(-c2nc3ccccc3o2)c1	-13%	?	15%	-8%	-1%	3%
Clc1ccc(SCc2cc(-c3ccccc3)no2)cc1	?	-2%	-18%	?	14%	21%
O=C(c1cc(-c2ccccn2)nc2ccc(Br)cc12)N1CCN(S(=O)(=O)c2ccccc2)CC1	-6%	-6%	5%	?	0%	0%
COc1cc(/C=C(\C#N)C(=O)Nc2ccc3c(c2)OCCO3)ccc1O	0.27µM*	5%	.	2%	-5%	12%
NS(=O)(=O)c1ccc(NC(=S)Nc2nn(Cc3ccc(Cl)cc3Cl)cc2Cl)cc1	4%	-1%	-21%	?	3%	-1%
COC(=O)c1[nH]c2ccc(F)cc2c1NC(=O)CCN1CCN(Cc2ccc3c(c2)OCO3)CC1	0%	-4%	12%	-22%	8%	2%
O=C(N/N=C/c1ccccc1)c1[nH]ncc1Br	11µM*	15µM*	?	?	?	3.2µM*
COc1cccc(-c2ccc3ncnc(NCc4cccs4)c3c2)c1	0%	-8%	-23%	15µM*	-1%	-4%
CCC(C)Nc1nc(N)c([N+](=O)[O-])c(Nc2cc(OC)ccc2OC)n1 (centres undefined)	6%	-1%	.	23µM*	-3%	-3%
COc1ccc(CNC(=O)COC(=O)c2ccc(S(=O)(=O)N3CCCCC3)cc2)cc1	.	5%	.	7%	.	.
O=C(O)CCC(=O)Nc1cccc(-c2nnc(-c3ccccc3)o2)c1	21µM*	11%	.	6%	3%	-2%
O=[N+]([O-])c1cccc(/C=N/Nc2nccnc2Cl)c1	12µM*	?	?	?	2.8µM*	2µM*
O=C(CSc1nc2ccccc2s1)Nc1cc(S(=O)(=O)N2CCOCC2)ccc1Cl	?	0%	-17%	23µM*	0%	0%
Cc1nc2cccnc2n1-c1cccc(C(=O)NCCc2ccc(S(N)(=O)=O)cc2)c1	-3%	.	.	.	.	.
COc1ccc(OC)c(/C=N/N(C)c2ccccc2)c1	11µM*	5.8µM*	?	?	?	3.5µM*
